Tau fibril ThT: tau fibrillization inhibition (ThT binding). P10636. AID 1460. 2.1% of 270,000 active. Potency, µM (highest dose often 57.4 µM), without a hit: top-dose activity, negative = inhibition, actives largely listed as inhibitors. recombinant tau K18 P301L, heparin-induced fibrillization, ThT fluorescence; also: nearly all actives have a fitted effect of over 55% in size
Target sequence (P10636 561-689 P618L limits assumed): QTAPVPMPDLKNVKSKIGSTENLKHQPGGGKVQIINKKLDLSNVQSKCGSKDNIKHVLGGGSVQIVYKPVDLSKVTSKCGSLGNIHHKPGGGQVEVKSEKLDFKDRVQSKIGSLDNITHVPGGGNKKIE
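Tau K18 P301L fragment (15 uM unlabeled plus 0.24 uM Alexa 594-labeled) in 100 mM sodium acetate pH 7 with compound, fibrillization induced by 20 uM heparin for 6 hr at 37 C. Thioflavin T (30 uM) added, fluorescence read after 1 hr (ex 450, em 510 nm).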
VP16 counter: counter-screen for ROR gamma inhibitors: Gal4-VP16 reporter; AID 2546; Drosophila S2 Gal4-VP16 UAS-luciferase, luminescence, 20 h; 3.5% of 310,000 active; Potency, µM (doses to about 53.6 µM), for inactives: at the top dose activity, negative = inhibition, actives largely listed as inhibitors;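 also: Gal4-VP16 expression switched on by copper sulfate through the metallothionein promoter; nearly all actives have a fitted effect of over 50% in size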
Tau fluor counter: counter-screen for tau fibril formation inhibitors; tau K18 P301L Alexa594 fluorescence, heparin fibrillization; Potency, µM (highest dose often 57.7 µM), for inactives: top-dose activity change, negative = decrease; AID 1463; 0.93% of 280,000 active; also: nearly all actives have a fitted effect of over 55% in size
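Human tau K18 P301L (15 uM unlabeled, 0.24 uM Alexa 594-labeled) in 100 mM sodium acetate pH 7 with 20 uM heparin, 6 hr at 37 C. ThT 30 uM added, 1 hr ambient; Alexa 594 FP and total fluorescence read at 555/632 nm.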
Tau FP inhib: inhibitors of human tau fibril formation. P10636. K18 P301L tau heparin fibrillization, Alexa594 FP, 6 h. Potency, µM (titrated, usually from 57.7 µM), for the others: at the highest dose activity, negative = inhibition, hits mostly inhibitors. 0.39% of 280,000 active. AID 1468; also: nearly all actives have a fitted effect of over 55% in size
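Recombinant K18 P301L […], labeled with Alexa 594 at 0.24 uM over 15 uM unlabeled; heparin inducer 20 uM final; 37 C, 6 hr; FP endpoint.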
RORgamma inh: inhibitors of mouse ROR gamma transcriptional activity; Drosophila S2 Gal4-RORgamma UAS-luciferase reporter, 20 h; Potency, µM (series often up to 53.6 µM), inactives show at the highest dose activity change, negative = inhibition, actives largely listed as inhibitors; 5.4% of 310,000 active; also: nearly all actives have a fitted effect of over 60% in size
Target sequence (P51450 whole entry, looked up, the tested form may be a part): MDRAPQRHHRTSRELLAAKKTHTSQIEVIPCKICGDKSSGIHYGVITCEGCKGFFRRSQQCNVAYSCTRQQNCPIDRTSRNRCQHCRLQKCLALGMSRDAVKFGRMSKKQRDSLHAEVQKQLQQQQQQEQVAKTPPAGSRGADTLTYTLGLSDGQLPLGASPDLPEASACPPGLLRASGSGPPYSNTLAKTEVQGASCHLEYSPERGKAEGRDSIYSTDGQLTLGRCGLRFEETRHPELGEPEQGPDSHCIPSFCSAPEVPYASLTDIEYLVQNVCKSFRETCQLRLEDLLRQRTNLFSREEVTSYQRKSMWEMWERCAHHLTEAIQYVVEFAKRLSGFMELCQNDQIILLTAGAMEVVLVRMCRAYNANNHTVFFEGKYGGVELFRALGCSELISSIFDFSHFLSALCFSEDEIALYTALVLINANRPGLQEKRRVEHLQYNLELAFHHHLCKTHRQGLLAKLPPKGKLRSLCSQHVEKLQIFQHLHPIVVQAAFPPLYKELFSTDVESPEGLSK
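Luciferase reporter read in Schneider cells carrying Gal4-RORγ (mouse) and UAS-Photinus luciferase; cells given compound 1 h before 700 uM copper sulfate induction, then incubated 20 h at ambient temperature.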
Numbers without * were called inactive; ? = inconclusive; . = not tested or not shown; [ ] = dose if it differs, or a comment. An excerpt weighted towards active compounds, which were near 7.3% of everything screened. Calls follow the shape of the dose curve; as a rule, active = well fitted curve in the direction sought with a large enough effect; inconclusive = small, poorly fitted or top-dose-only effect, or another doubt; inactive = no such curve, though single readings can be large; an effect the other way counts as inactive or inconclusive. % is scaled to controls: 0 for no effect and ±100 for the full control effect; potency is read from the fitted curve at half-maximal effect.

SMILES	Tau fibril ThT	VP16 counter	Tau fluor counter	Tau FP inhib	RORgamma inh
O=C(CC(=O)Nc1ccccc1[N+](=O)[O-])Nc1ccccc1[N+](=O)[O-]	.	1%	.	.	20%
COc1ccc2nc(NC(=O)c3nc(S(=O)(=O)Cc4ccccc4)ncc3Cl)sc2c1	8.9µM*	.	?	-8%	.
Cc1occc1C(=O)Nc1ccc2c(c1)OCCO2	-1%	?	1%	-10%	8.9µM*
COc1ccc(-c2[nH]c3ccccc3c2SCCNC(=O)c2cc3ccccc3oc2=O)cc1	?	0%	11µM*[quencher]	14%	?
Cc1ccn2c(Nc3ccccc3C)c(-c3ccccn3)nc2c1	?	?	?	-2%	14µM*
Cc1cccc(NC(=S)NCCc2ccccc2)n1	-4%	3.2µM*	-9%	-1%	0.56µM*
CCN(CC)S(=O)(=O)c1ccc(C(=O)NCCSc2c(-c3ccc(C)cc3)[nH]c3ccccc23)cc1	-4%	.	3.2µM*[quencher]	-1%	.
Cc1ccc(C(=O)N/N=C/c2ccoc2)cc1C	.	?	.	.	13µM*
CCOC(=O)c1c(NC(=O)c2cc(=O)c3c(C)cc(C)cc3o2)sc(C)c1C	-7%	.	-4%	1%	.
CCOC(=O)c1[nH]c(C)c(C(=O)/C=C/c2ccc(C(=O)O)cc2)c1C	.	22%	.	.	0%
Cc1ccc(Cl)cc1Nc1nc2ccccc2c2nncn12	-6%	.	?	5%	.
O=C1c2cccc3c(Nc4ccccc4Cl)c([N+](=O)[O-])cc(c23)C(=O)N1CCO	11µM*	-23%	?	18%	?
CCCCc1nc2c(c3c1C[C@H](C)OC3)CN(C(=O)C1CCCCC1)CC2	11%[11.5 µM]	.	4%[11.6 µM]	3%[11.6 µM]	.
COc1ccccc1CC1S/C(=N/N=C/c2ccco2)NC1=O (centres undefined)	-5%	7.1µM*	-9%	?	2.2µM*
CC(=O)c1ccc(NC(=S)NC(=O)/C=C/c2ccco2)cc1	.	?	.	.	10%[1.91 µM]
Cc1cccc(OC(=O)CSc2nnc(-c3cccs3)o2)c1C	8%	.	1%	0%	.
Cc1c(N)cccc1-c1nc2ccccc2[nH]1	16%	?	3%	-1%	11µM*
Nc1nonc1-n1nnc(C(=O)N/N=C/c2ccc(OCc3ccccc3)cc2)c1CNc1ccccc1	.	?	.	.	11µM*
C=C(C)CNC(=S)Nc1nc2c(cc1C(=O)OCC)CCCC2	-1%	10µM*	6%	-1%	5µM*
Cc1cnn(C(=S)NCCc2ccccc2)c1	-9%	?	-2%	-10%	14µM*
Nc1nonc1-n1nnc(C(=O)N/N=C/C=C/c2ccccc2)c1CSC1=NCCS1	-11%	3.2µM*	?	-9%	1.4µM*
COc1ccc(Cl)cc1NC(=O)CCn1nc(C)cc1C	-11%	.	-8%	-5%	.
N[C@H](C(=O)O)c1nn[nH]n1	-7%	5%	-6%	-20%	21%
N#C/C(=N\O)c1nc2ccccc2[nH]1	-13%	0%	-9%	-1%	-22%
C/C(CC(=O)Nc1ccc(Cl)cc1Cl)=N\NC(=O)c1ccncc1	?	18µM*	-17%	1%	?
SMILES	Tau fibril ThT	VP16 counter	Tau fluor counter	Tau FP inhib	RORgamma inh
Fc1ccc(CNC(=S)NC2CCCC2)cc1	5%	?	1%	-5%	8.9µM*
CC(=O)Nc1ccc(-c2cc(C(=O)O)c3ccccc3n2)cc1	.	?	-3%	-1%	10µM*
Cc1nn(-c2ccccc2)c(OC(=O)c2ccccc2F)c1S(=O)(=O)c1ccccc1	-10%	.	-13%	-1%	.
CC(=O)c1cn(N2CCCCC2)c(=O)[nH]c1=O	.	3%	.	.	7%
COc1cc2cc3c4c(cc(OC)c(OC)c4c2cc1OC)CCN3C	10µM*	-6%	13µM*[quencher]	?	2.8µM*
CCC1Sc2ccc(S(=O)(=O)CCC(=O)Nc3ccc(C(=O)OC)cc3)cc2NC1=O (centres undefined)	.	?	.	.	-26%
Cc1ccc(CNC(=O)c2cc(NS(=O)(=O)c3ccc(C)cc3)ccn2)cc1	-12%	.	-16%	-1%	.
CCN(CC)c1ccc(/C=N\NC(=O)c2cccc3cc[nH]c23)cc1	6.3µM*	18µM*	14µM*[quencher]	-4%	7.1µM*
COc1ccc2nc(N3CCCC(C(=O)NCCc4ccc(OC)c(OC)c4)C3)sc2c1 (centres undefined)	.	-7%	.	.	?
Cc1ccc(C)c(N2C(=O)N(Cc3cc(=O)n4ccccc4n3)c3ccccc3S2(=O)=O)c1	-13%	.	-29%	3%	.
COC(=O)CC(=O)CSc1nc2cc(C(=O)NCC(C)C)ccc2c(=O)n1CCc1ccccc1	3%	.	-8%	-5%	.
CC1=CC(=C2C(=O)c3ccccc3C2=O)C=C(C)O1	?	2%	-10%	8%	?
S=c1[nH]nc(-c2ccc(Cl)cc2)n1-c1ccc(Cl)cc1	.	7.1µM*	.	.	7.1µM*
CC[C@@H](C(=O)[C@@H](C)[C@@H](O)[C@H](C)CCc1ccc(C)c(O)c1C(=O)O)[C@H]1O[C@](CC)([C@H]2CC[C@](O)(CC)[C@H](C)O2)C[C@@H]1C	.	6.3µM*	.	.	?
COc1ccc(C(=O)N/N=C(/C)c2cccc(NC(=O)c3ccccc3F)c2)cc1	.	-6%	.	.	24%
CCc1cccc(NC(=O)CN(c2ccc(C)cc2)S(=O)(=O)c2cccs2)c1	-4%	.	?	?	.
Cc1c(Cl)cccc1NC(=O)C1CCCN(c2nnc(-n3c(C)ccc3C)s2)C1 (centres undefined)	?	.	-25%	-19%	.
CN(C(=O)c1nc(-c2ccccc2)n(-c2ccccc2)n1)C1CCS(=O)(=O)C1 (centres undefined)	.	-2%	.	.	?
CCOc1ccc(N(CC(=O)Nc2cc(Cl)ccc2C)S(C)(=O)=O)cc1	.	-3%	.	.	-9%
CC(C)c1ccc(-c2nc3ccccc3s2)cc1	?	2µM*	-30%	-14%	?
CC(=O)c1ccc(OCCOc2ccc(Cl)c3cccnc23)cc1	?	-1%	2%	-1%	8%
O=C(CN1C2=NCCN2c2ccccc21)C12CC3CC(CC(C3)C1)C2	-10%	-28%	-8%	-4%	16µM*
COc1cccc(NC(CNS(=O)(=O)c2ccc(Cl)cc2)c2ccccc2)c1 (centres undefined)	-9%	.	10µM*[quencher]	10%	.
O=C(Nc1nnc(-c2ccccc2)s1)c1ccccc1F	.	1%	.	.	13µM*
COc1ccc(NC(=O)c2ccc3c(c2)NC(=O)CS3)cc1S(=O)(=O)Nc1ccc(Br)cc1	1%	?	?	28µM*	-43%
NC(=O)c1ccc(C[C@H](C(=O)O)N2C(=O)c3ccc(C(=O)O)cc3C2=O)cc1	.	-3%	.	.	-1%
